Measurements published in ChEMBL document CHEMBL4513216, “Probing the Open Global Health Chemical Diversity Library for Multistage-Active Starting Points for Next-Generation Antimalarials” (ACS Infect Dis, 2020).
Out of some 65,000 compounds screened, about 2,100 (3.2%) showed an effect of 50% or more. The median lay at about -52%. The sample holds strong results, similar compounds and a random draw of the others, so the mix is not that of the screen.

These compounds were tested on Plasmodium falciparum (assay: Screen against P. falciparum Asexual Blood Stage (ABS), at 5uM). Settings: tested at 5 uM.
Type: functional, Dd2

Compound | INHIBITION [%]
COc1cccc(CN2CCCCCC2c2cccc(F)c2)c1O (configuration not stated) | 57.6
CCS(=O)(=O)N1CCc2ccc(NC(=O)Nc3cccc(F)c3)cc21 | -51.9
CNc1cccc(C2CCCN(C(=O)c3cscn3)C2)n1 (configuration not stated) | -9
Cn1ccnc1CN1CCC(Cn2cc(-c3ccccc3)nn2)CC1 | 24.5
CN(C)C1Cc2ccccc2N(S(=O)(=O)c2ccccc2C#N)C1 (configuration not stated) | 56.6
CCc1ccccc1OCCN1C[C@@H](NS(C)(=O)=O)[C@H](C(C)C)C1 | 45.2
CC(O)CN1CCC(CN(C)C(=O)NC2CC2)CC1 (configuration not stated) | -50.7
CN(C)C1CCCN(Cc2cccc(Cn3cccn3)c2)CC1 (configuration not stated) | 34
C[C@@H]1CN(C2(C(=O)N3CCOCC3)Cc3ccccc3C2)C[C@H](C)O1 | -22.3
Cc1cc(C)cc(C(=O)Nc2cccc(CN3CCCC3C(N)=O)c2)c1 (configuration not stated) | -76.3
COCCCNC(=O)CN1CCC(N2CCN(C)C2=O)CC1 | -137
O=C(CCN1CCOCC1)NC1CCCN(CC2CCCCC2)C1 (configuration not stated) | -80.2
Cc1cc(CCC(=O)NCc2ncc[nH]2)ccc1Br | -116
Cc1ccccc1COCCOCn1c(C)cc(=O)[nH]c1=O | -70.8
COc1ccc(C(C)NCc2ccc(OC)c(OC)c2OC)cc1F (configuration not stated) | 36
CC(=O)N1CCCCC1c1nc(N)ncc1-c1ccccc1 (configuration not stated) | -145
CN(C)CCN1C(=O)CCC12CCN(Cc1cccs1)CC2 | 58.2
COCCN1CCc2cc(C(=O)NC(C)C)c(NCC3CC3)nc2CC1 | 33.6
COCC(=O)N1CCCC(COc2ccccc2C)C1 (configuration not stated) | -71
CCc1nnc2n1CCN(Cc1ccc3c(c1)OCCO3)C2 | -83
O=C(Nc1ccnc(OC2CCOC2)c1)c1ccccc1Cl (configuration not stated) | -34.1
CCC(C)c1noc(C2CCN(C(=O)c3ccccn3)CC2)n1 (configuration not stated) | -122
CN(CCN1CCOC1=O)CC(=O)Nc1ccc(Cl)c(C(F)(F)F)c1 | -56.7
CC1(C(=O)NCc2cccc(C(F)(F)F)c2)CCOCC1 | -26.5
c1cnn(CC2CCCCN2Cc2cn3ccsc3n2)c1 (configuration not stated) | -19.1
O=C1CNc2ncnc(Nc3cnn(Cc4ccc(F)cc4)c3)c2N1 | -134

Compound | INHIBITION [%]
CN1CCCC2(CCN(Cc3cncn3C3CCCCC3)C2)C1=O (configuration not stated) | -28.7
CC1CN(Cc2ccccc2)CCCN1CCS(C)(=O)=O (configuration not stated) | 39.2
Oc1cccc(CNC2CCN(CCc3ccncc3)CC2)c1 | -18.8
O=C(CCN1CCCC1c1cccs1)N1CCc2sccc2C1 (configuration not stated) | 50.8
CCCN1C[C@@H]2CC[C@H]1CN(Cc1cccc(-n3cccn3)c1)C2 | 46.5
Nc1cc(-c2cc(O)cc(C(=O)O)c2)c2cc[nH]c2n1 | -9.72
Cc1cc(CN2CCCC2Cn2cccn2)no1 (configuration not stated) | -13.9
O=C(N[C@@H]1CNCCC[C@H]1O)c1ccc(OCc2ccccc2)cc1 | 63.2
O=C(NCc1cncc2c1CCN(C1CCOCC1)C2)c1ccco1 | -81.7
Cc1nn(C)c(N2CCOCC2)c1CNC1CCc2ccccc21 (configuration not stated) | 45.3
Cc1nn(C)c(N2CCOCC2)c1CNCc1cscn1 | 56.6
Cc1cc(C)n(CC2CN(Cc3cnc(C)s3)CCO2)n1 (configuration not stated) | 53.2
N[C@@H]1c2ccccc2C2(CCN(c3ccc(C(F)(F)F)cn3)CC2)[C@H]1O | -38.4
C/C=C(\C)CN1C[C@H](NC(=O)CCOC)[C@@H](c2ccc(C)o2)C1 | -33.1
Cc1nn(C)c(C)c1C1CCCN1C(=O)c1ccc2nnc(C)n2c1 (configuration not stated) | -60.9
Cc1nc(NCc2cccnc2)cc(C2COCCN2)n1 (configuration not stated) | -124
CS(=O)(=O)c1ccc(CN2CCCCC2c2cccc(F)c2)cc1 (configuration not stated) | -36.8
Cc1cc(Cl)cc(C)c1CNC1CCN(CC(=O)N(C)C)CC1 | 54.4
COc1ccc(F)cc1-c1ccccc1CC1(C(=O)O)CCOCC1 | -130
CC(C)OCCN1CCC(Nc2ncccn2)CC1 | -102
CNc1nc(C2CCN(C(=O)CC3CCCC3)C2)nc2c1CN(C)CC2 (configuration not stated) | -4.57
CCc1nnc2n1CCN(CC(O)c1ccc3c(c1)OCCO3)C2 (configuration not stated) | 66.3
COc1ccc(CNCCn2c(C)nc3ccccc32)cc1O | -82.4
COc1cccc(CN2CCC3(CC2)CCN(c2ncccn2)C3)c1 | 0.0663
CCn1cc(CNc2ccc3nccnc3c2)cn1 | -14.1
Clc1ccc(C2(NCc3noc(C4CC4)n3)CCCC2)cc1 | 68.5
